According to ChEMBL document CHEMBL4513216, “Probing the Open Global Health Chemical Diversity Library for Multistage-Active Starting Points for Next-Generation Antimalarials” (ACS Infect Dis, 2020):
About 8,600 (12%) of roughly 69,000 compounds showed an effect of 50% or more. What follows is part of a selection rich in strong results, with near analogues and random picks from the rest.

The compounds below were run on Plasmodium berghei (assay: Screen against P. berghei liver stage (PbLuc), transformed with Luciferase, at 10uM). Conditions: tested at 10 uM.
Type: functional, HepG2
In the case of `CC(NC(=O)NCCCc1n[nH]c(N)c1C#N)c1ccccc1` (configuration not stated), the INHIBITION is reported as 31%.
With `Cn1ccc(C(=O)N2CCCC2c2cc(CCO)[nH]n2)n1` (configuration not stated) the INHIBITION was 28.69%.
`CC1CCN(c2ccc(C(=O)N3CCCC3c3ccc[nH]3)cn2)CC1` (configuration not stated) showed an INHIBITION of 27%.
For `CC(NCc1cnc(C2CCC2)s1)c1ccc(-n2cccn2)cc1` (configuration not stated), the INHIBITION was 59.4%.
`COCCCN1C(=O)CC[C@H]2CN(Cc3ncc[nH]3)CC[C@H]21` gave an INHIBITION of 38.8%.
In the case of `Cc1cccc(N(CC(=O)c2ccccc2)C2=NCCCCC2)c1`, the INHIBITION is reported as 51.6%.
With `Cc1nn(C)c(Cl)c1CNCc1cccnc1N1CCCCC1` the INHIBITION was -13%.
Compound `c1csc(CN2Cc3nc(CN4CCCC4)oc3C2)c1` has an INHIBITION of 33.5%.
With `O=C1N(c2cncnc2)CCC12CCCN(Cc1ccccn1)C2` (configuration not stated) the INHIBITION was -11.5%.
`Cc1ccc(CN2CCc3ncc(CNC(=O)C4CCC4)n3CC2)o1` gave an INHIBITION of 45.1%.
Compound `CN(C)C(=O)N1CCC2(CC1)C(=O)N(CC1CCOC1)c1ccccc12` (configuration not stated) has an INHIBITION of 7.5%.
With `CC(C)c1nnc(NC(=O)CCc2cc(F)ccc2F)[nH]1` the INHIBITION was 53.3%.
Compound `COCCN1C[C@H]2CCC[C@@H](CNc3ncccn3)[C@H]2C1` has an INHIBITION of 77.4%.
`CC(C)CCN(C(=O)c1nc(S(C)(=O)=O)n2ccccc12)C1CC1` showed an INHIBITION of 17.165%.
In the case of `Cc1ccccc1-n1nccc1NC(=O)CCOC(C)C`, the INHIBITION is reported as 43.8%.
`COCCN(CC1CC1)c1nc(CCN)nc2ccccc12` was tested, and the INHIBITION was 16.2%.
`CCN1CCN(C2CCN(Cc3nc(C4CC4)no3)CC2)C1=O` gave an INHIBITION of 33.8%.
`O=C(O)CCc1ccc(S(=O)(=O)Nc2cnn(CC(F)(F)F)c2)cc1` showed an INHIBITION of 28.1%.
`NC(=O)NC(=O)CCN1CCCC1c1nc(C2CCCCC2)co1` (configuration not stated) gave an INHIBITION of -5.33%.
Compound `Cc1nc(C2CCNC2)nc2c1CCC(=O)N2C` (configuration not stated) has an INHIBITION of 17.265%.
With `Cc1cc(NC(=O)c2ccc(C)c(F)c2)[nH]n1` the INHIBITION was -30.8%.
With `Cc1nccn1CCCN1CCCC(c2ccccc2)C1` (configuration not stated) the INHIBITION was 49.4%.
With `Cc1ccc(CN2CC[C@H]3C[C@@H](c4nc(C5CC5)cs4)O[C@@H]3C2)o1` the INHIBITION was 63.5%.
For `Cc1cccc(CN2CCC3(CC2)CC(Oc2cccnc2)C3)n1`, the INHIBITION was 0.923%.
`COc1ccc(NC(=O)CSc2ccc3nncn3n2)c(OC)c1` gave an INHIBITION of 27%.
Work on `Cc1ccccc1S(=O)(=O)N1CCC(c2[nH]ncc2C)C1` (configuration not stated) yielded an INHIBITION of 11.1%.
In the case of `N#Cc1ccc(CN(CCF)Cc2cccc(F)c2)cc1`, the INHIBITION is reported as 37.9%.
With `CCN1CCC2(COCc3cnc(NCC4CC4)nc32)C1` (configuration not stated) the INHIBITION was 13.5%.
Compound `CN(CC1CCOCC1)C1CCCN(c2ccccn2)C1` (configuration not stated) has an INHIBITION of 18.805%.
Compound `COCCN1CCC(c2ncc(C(=O)N3CCOCC3)c(C)n2)CC1` has an INHIBITION of -2.09%.
Compound `COc1cccc2sc(OC3CN(C(=O)C4=COCCO4)C3)nc12` has an INHIBITION of 13.3%.
For `CNC(=O)N1CCC2(CC1)CC[C@@]1(C(=O)NC)CN(S(C)(=O)=O)C[C@@H]21`, the INHIBITION was 12.5%.
`CC(C)(C)c1csc(CN2CCN(S(=O)(=O)c3cccnc3)CC2)n1` gave an INHIBITION of 29%.
For `Cc1ccsc1C(=O)Nc1cnn(CC(=O)NC2CCCC2)c1`, the INHIBITION was -4.63%.
With `Cc1noc(CN2CCCC(Cn3nc(C)nc3C)C2)n1` (configuration not stated) the INHIBITION was 27.8%.
With `Cn1cc(C(=O)Nc2cccc(Oc3ccncc3)c2)ccc1=O` the INHIBITION was 51.5%.
Compound `N#Cc1ccc(C(=O)N2CC[C@H]3[C@@H]2CCC(=O)N3c2cccnc2)cc1` has an INHIBITION of 23.9%.
With `O=C1CCC(=O)N1CCN1CCN(c2cc(F)ccc2F)CC1` the INHIBITION was 79.1%.
`O=C(Nc1ccc(F)cc1)C1CSCN1` (configuration not stated) gave an INHIBITION of 3.38%.
Compound `COCCn1ccnc1CN(Cc1ccccn1)Cc1sccc1C` has an INHIBITION of 71%.
For `CCc1nc(C)sc1CN1CC[C@](C)(O)[C@H](C)C1`, the INHIBITION was 48.5%.
`CN(C)C(=O)N1C[C@@H]2COC[C@]2(CNS(C)(=O)=O)C1` showed an INHIBITION of 14.2%.
In the case of `O=C(NC1CC1)N1CCc2ccc(=O)n(CCN3CCCC3)c2CC1`, the INHIBITION is reported as 61.5%.
Work on `Cc1cccc(CN2CCC(c3nnc(-c4scnc4C)o3)CC2)c1` yielded an INHIBITION of 23.4%.
`CC(Cn1cncn1)NC(=O)NCC(C)(C)Cc1ccccc1` (configuration not stated) showed an INHIBITION of 39.8%.
`O=C(Cc1ccccc1)N1CCN(Cc2noc(C3CC3)n2)CC1` showed an INHIBITION of 1.77%.
For `CC(C)c1ccc(CC(=O)N2CCCC3(CN(C)C(=O)O3)C2)cc1` (configuration not stated), the INHIBITION was 24.3%.
`CCc1cnc(COc2ccc(OC3CCCCNC3=O)cc2)o1` (configuration not stated) showed an INHIBITION of 78.4%.
In the case of `c1cnc(N2CCCC3(CN(CC4CCOCC4)CCO3)C2)cn1` (configuration not stated), the INHIBITION is reported as -36%.
`CC(c1nc(C2CC2)no1)N1CCN(c2ccc(C#N)cn2)CC1` (configuration not stated) gave an INHIBITION of 55.3%.
`Cc1ncsc1CN(Cc1ccccc1)Cc1ncc[nH]1` was tested, and the INHIBITION was 46.6%.
`CC(C)Cn1c(=O)n(CCCn2cccn2)c2cc(C(=O)O)cnc21` gave an INHIBITION of -18.1%.
`CCC(C)C(=O)NCCCn1nc(C)cc1C` (configuration not stated) showed an INHIBITION of -2.48%.
`O=C(O)C1CN(Cc2cccc(-c3ccccn3)c2)CCO1` (configuration not stated) showed an INHIBITION of -1.45%.
Work on `Fc1cnc(N2C[C@@H](OCC3CCOCC3)[C@H]3OCCC[C@H]32)nc1` yielded an INHIBITION of 44.4%.
`OCc1cc2ccccc2nc1N1CCCCC1` gave an INHIBITION of 53.1%.
Work on `Cc1csc(CN2CC[C@H]3C[C@H](c4noc(C)n4)O[C@@H]3C2)n1` yielded an INHIBITION of 42.5%.
